Screening data: PubChem, several laboratories
PostGolgi ctrl: growth of the yeast control strain, post-Golgi counter-screen; efflux-deficient yeast background strain, growth absorbance A615, 16 h; inhibition, % at 10 µM; hit rate 5% among 98,000
CYP2C9 inh: human CYP2C9 inhibition; P11712; AID 777; inhibition, % at 5 µM; CYP2C9 Supersomes, luciferin-H conversion, luminescence; hit rate 20% among 96,000;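 active = blocking of liver enzyme CYP2C9 beyond about 50% at 5 µM, limit read from the data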
PostGolgi yeast: growth inhibition of a yeast mutant, post-Golgi transport screen. hit rate 0.9% among 98,000. inhibition, % at 10 µM. post-Golgi transport phenotypic cell assay;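 note: yeast cells grown in 1536-well plates; yeast grown about 18 h at 30C before absorbance read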
CYP2C19 activ: increases human CYP2C19 enzyme activity; P33261; recombinant CYP2C19, luciferin-H EGE luminescence; active compounds read high; 0 = fully inhibited enzyme, 1 = untreated enzyme; 96,000 tested, under 10 active; activation factor at 5 µM;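 active = activation factor of at least 2 at 5 µM in the primary screen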;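 note: 0 = wells with 2.5 mM tranylcypromine and 1 = vehicle-only wells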
Target sequence (P33261 whole entry, looked up): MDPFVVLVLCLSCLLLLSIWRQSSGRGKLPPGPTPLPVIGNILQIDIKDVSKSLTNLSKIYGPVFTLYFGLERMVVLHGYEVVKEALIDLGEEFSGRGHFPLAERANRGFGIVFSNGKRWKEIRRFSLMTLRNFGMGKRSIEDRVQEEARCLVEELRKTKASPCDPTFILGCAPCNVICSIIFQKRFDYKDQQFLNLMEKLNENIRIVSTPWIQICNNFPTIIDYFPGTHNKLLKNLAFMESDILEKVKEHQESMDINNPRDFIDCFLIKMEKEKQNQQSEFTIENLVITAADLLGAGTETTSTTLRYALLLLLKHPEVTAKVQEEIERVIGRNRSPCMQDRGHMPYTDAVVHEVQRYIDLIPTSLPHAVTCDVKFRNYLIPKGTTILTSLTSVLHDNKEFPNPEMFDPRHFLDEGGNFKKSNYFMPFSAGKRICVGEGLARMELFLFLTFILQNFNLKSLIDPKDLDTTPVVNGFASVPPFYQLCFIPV
CYP2C9 act: increases human cytochrome P450 2C9 activity | activation factor at 5 µM | recombinant CYP2C9, luciferin-H conversion, luminescence; active compounds read high; factor 1 = untreated enzyme, 0 = blocked | hit rate 1.4% among 96,000 | P11712 | AID 1024;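 active = activation factor of 2 or more for CYP2C9 at a 5 µM dose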;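 note: 0 = sulfaphenazole-blocked wells and 1 = vehicle-only wells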
CYP2C19 inhib: human CYP2C19 inhibition; inhibition, % at 5 µM; hit rate 21% among 96,000; CYP2C19 Supersomes, luciferin-H EGE luminescence, 30 min; P33261;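 active = CYP2C19 inhibition above a set limit at 5 µM in the primary screen, cut at about 50% in these data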;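 note: plate controls were negative control wells for no effect and 2.5 mM tranylcypromine positive control for full effect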
* = called active by the depositor; · = not tested or not shown. Most compounds without a hit are left out; they make up all but 32% or so of the library. Cut-off read from the data, not from the text of the source, unless noted: active = inhibition above about 30%; inactive = the rest.

SMILES	PostGolgi ctrl	CYP2C9 inh	PostGolgi yeast	CYP2C19 activ	CYP2C9 act	CYP2C19 inhib
CCCCn1c(Oc2ccc(C(=O)OC)cc2)nc2c1c(=O)n(C)c(=O)n2C	·	42	·	0.7	0.6	30
Cc1ccc(-n2nc(C(=O)N3CCOCC3)cc2-c2ccc(Cl)cc2)cc1	41*	71*	14	0.8	0.3	22
O=C(NC1CCCCCCC1)c1ccc(CNc2c(N3CCOCC3)c(=O)c2=O)cc1	12	44	-11	0.8	0.6	20
COc1ccc(NCC(=O)Nc2ccc(Cl)cc2C)c(OC)c1	22	99*	8	0.1	0	93*
CCCc1ccc(Oc2cn[nH]c2-c2ccc(O)cc2O)cc1	99*	89*	97*	0	0.1	96*
CC(C)(C)c1ccc(C(=O)Nc2nonc2-c2nc3ccccc3[nH]2)cc1	6	10	-5	0.9	0.9	14
O=[N+]([O-])c1ccc(C2CCCC/C2=N\OCc2cccc(F)c2)c([N+](=O)[O-])c1 (stereo unspecified)	10	30	1	0.7	0.7	32
CCCCOC(=O)Nc1nc2ccccc2s1	-2	16	-3	0.8	0.8	19
C=CCOC(=O)C(C#N)c1nc2ccccc2nc1N1CCN(Cc2ccccc2)CC1 (stereo unspecified)	8	64*	-6	0.4	0.4	57*
COc1ccccc1OCc1nc(Cc2ccc(Cl)cc2)no1	6	-33	0	0.1	1.3	94*
Cn1cnc2c1c(=O)n(Cc1ccc(F)cc1Cl)c(=O)n2C	22	-6	19	0.8	1.1	22
O=C(CSc1nnc(-c2ccc(F)cc2)o1)Nc1ccc(S(=O)(=O)N2CCCC2)cc1	-5	18	4	0.9	0.8	6
COc1ccc2c(c1)c(=O)oc1c(C)c(OCC(=O)N3CCc4ccccc4C3)ccc12	3	62*	3	0.6	0.4	37
Cc1ccc(N2C(N)=C(C#N)C(c3ccsc3)C3=C2CC(C)(C)CC3=O)cc1 (stereo unspecified)	9	83*	-2	0.6	0.2	43
O/N=C1/CCCSc2ccccc21	4	-2	0	1.1	1	-8
CC1(C)C(=O)OC(C(=O)c2ccccc2)C(C)(C)C1=O (stereo unspecified)	7	58*	-1	0.1	0.4	91*
Cc1ccc(NC(=O)C2C3C=CC4(CN(Cc5cccnc5)C(=O)C24)O3)cc1F (stereo unspecified)	19	4	-5	0.4	1	58*
COc1cc(S(=O)(=O)n2ccc(C)n2)c(OC)cc1Cl	34*	0	3	0.3	1	67*
O=C(CSc1nc2scc(-c3ccco3)c2c(=O)n1-c1ccccc1)NCC1CCCO1 (stereo unspecified)	4	71*	3	0.5	0.3	52*
CCOC(=O)C1=C(O)/C(=C/c2ccc(CNC(=O)C(=O)Nc3ccc(C)cc3)o2)N=C1C	1	90*	-11	0.3	0.1	66*
O=C(CN1CCN(c2ccc(F)cc2)CC1)Nc1cc(C(F)(F)F)ccc1Cl	48*	-16	-4	1.1	1.2	-5
CC1CCCN(S(=O)(=O)c2ccc(NC(=O)c3cccc(-n4cnnn4)c3)cc2)C1 (stereo unspecified)	5	31	11	0.8	0.7	18
O=C(CSc1ncn[nH]1)N1CCN(S(=O)(=O)c2ccc(Cl)cc2)CC1	0	45	-1	0.5	0.5	45
Cc1nn(C)c(C)c1CN(C)C(=O)c1cnn2c1NC(c1ccccc1)CC2C(F)(F)F (stereo unspecified)	9	65*	0	0.7	0.3	32
Cc1cccc(-c2nnc(SCc3ccc(C#N)cc3)n2Cc2ccco2)c1	22	35	-2	0.6	0.6	42
SMILES	PostGolgi ctrl	CYP2C9 inh	PostGolgi yeast	CYP2C19 activ	CYP2C9 act	CYP2C19 inhib
O=C(CSc1nnc(-c2ccc(O)cc2)o1)N1CCOCC1	-1	-148	0	1	2.5*	-5
Cc1cccc(N2CCN(C(=O)CCc3nc4ccccc4[nH]3)CC2C)c1 (stereo unspecified)	2	56*	-2	0.2	0.4	75*
N#CC(C#N)=Cc1cn(-c2ncc(C(F)(F)F)cc2Cl)c2ccccc12	43*	5	21	0.9	1	10
CCC(CCC(=O)Nc1ccn(-c2ccccc2)n1)C(=O)O (stereo unspecified)	11	-21	3	1.2	1.2	-22
CC1CCCCC1NC(=O)c1ccc(S(=O)(=O)NCc2ccco2)cc1 (stereo unspecified)	-3	·	-3	·	·	·
O=C1c2ccccc2C(O)(Cc2ccccc2)N1C1CCCCC1 (stereo unspecified)	19	38	5	0.6	0.6	36
CCOC(=O)CSc1nnc(CNC(=O)c2ccc(S(=O)(=O)N3CCCC3)cc2)n1C	-6	2	-9	0.8	1	16
Oc1cccc(-c2nc3ccccc3s2)c1	0	38	-3	0.7	0.6	27
CC(=O)OC1COC(N2CCc3cc(Br)c([N+](=O)[O-])cc32)C(OC(C)=O)C1OC(C)=O (stereo unspecified)	6	94*	15	0.1	0.1	88*
COc1ccc(C(=O)O)cc1NS(=O)(=O)c1cccc2nsnc12	4	-7	8	1.1	1.1	-10
Cn1c(=O)n(Cc2ccccc2)c(=O)c2c1nc1n2CCCN1Cc1ccccc1	32*	1	-5	0.8	1	17
COc1ccc(-c2noc(CSc3nc(-c4ccccc4)cc(=O)[nH]3)n2)cc1OC	-1	60*	0	0.6	0.4	44
CC1CC(C)CN(C(=O)CSc2nnc(-c3ccc(Cl)cc3)o2)C1 (stereo unspecified)	16	6	-12	0.2	0.9	81*
O=C(CN1CCN(C(=O)c2ccccc2)CC1)Nc1ccc(Br)cn1	3	-9	2	1	1.1	3
Cc1ccc(S(=O)(=O)C2(C(=O)N3CCN(C4CCCCC4)CC3)CC2)cc1	12	·	4	·	·	·
C#CC(CO)N(CCN(Cc1ccccc1)C(C#C)CO)Cc1ccccc1 (stereo unspecified)	29	95*	9	0	0.1	100*
COc1ccc2c(c1)C(c1ccccc1)=NNC(c1ccco1)=N2	-3	16	5	0.7	0.8	27
CCCCCCOC(=O)C[N+](C)(C)CCOC1CC2CCC1(C)C2(C)C (stereo unspecified)	37*	2	16	0.8	1	18
CC(=O)Nc1cc(C(=O)N2CCN(C)CC2)ccc1Sc1ccc(C)cc1	25	5	2	0.6	0.9	39
Cn1c(=O)[nH]c(=O)c2c1nc(N1CCCCCC1)n2CCCSc1nc2ccccc2o1	25	83*	3	0.3	0.2	66*
c1n[nH]c(NC2=NCCC2)n1	3	18	5	0.9	0.8	6
CC(C)COc1ccc(CNC(=S)NCc2ccccc2)cc1	10	19	-4	0.9	0.8	7
Cc1ccc(C)c(Cc2c(C)nc3c(C(=O)N4CCOCC4)cnn3c2C)c1	4	6	-5	0.9	0.9	11
COc1cccc(OCCNc2cc(Cl)ccc2[N+](=O)[O-])c1	9	42	-5	0.5	0.6	46
CCn1c(CCCNC(=O)c2ccc(F)cc2)nc2ccccc21	4	23	5	0.6	0.8	44
CNC(=S)N1N=C(c2ccc(C)cc2)CC1c1ccc(Cl)cc1 (stereo unspecified)	44*	90*	-2	0.7	0.1	29
COc1ccc(OC)c(N(CC(=O)Nc2ccc3c(c2)OCO3)S(=O)(=O)c2ccccc2)c1	10	100*	4	0	0	98*
